# From PubChem BioAssay
# Activity calls are given as the source filed them.
# Experiments:
# [1] = optical density shifts of acrAB sulA E. coli – strain DRC41, OD650, 48 h, E. coli filamentation inducer project, primary screen (AID 1152); conditions: higher = more signal, called active from +8 up or from −8 down;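 further: E. coli MC1000 strain DRC41 lacking acrAB efflux pump and sulA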
# [2] = probe aLefty1 binding on compound microarray – biochemical, small-molecule microarray, 635/667 nm fluorescence, primary screen (AID 1153); conditions: higher = more signal;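 further: score merges spot fluorescence with signal-to-noise ratio from the scanned slide images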
# [3] = plasmodial surface anion channel blockers, osmotic lysis – cell-based, P. falciparum Indochina, OD700, 1 h, primary screen (AID 1154); conditions: P. falciparum Indochina infected RBC osmotic lysis, higher = more signal, called active from +8 up or from −8 down
# [4] = plasmodial surface anion channel blockers, osmotic lysis – cell-based, P. falciparum Indochina, OD700, 2 h, primary screen (AID 1155);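 further: lysis reports solute entry through the parasite surface anion channel PSAC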; conditions: P. falciparum Indochina infected erythrocytes, higher = more signal, called active from +8 up or from −8 down
# [5] = changes in parasitized red cell lysis, either direction – P. falciparum Indochina, OD700, 3 h, PSAC antagonist project, primary screen (AID 1156); conditions: P. falciparum-infected erythrocytes, osmotic lysis, higher = more signal, called active from +8 up or from −8 down
# [6] = plasmodial surface anion channel blockers, osmotic lysis – cell-based, P. falciparum Indochina, OD700, 18 h, primary screen (AID 1157); conditions: P. falciparum Indochina infected erythrocytes, osmotic lysis OD700, 18 h; higher = more signal, called active from +8 up or from −8 down
# [7] = S6 kinase pathway phospho-S6 level changes – cell-based, A549, cytoblot, luminescence, serum-stimulated, primary screen (AID 1158); conditions: 5 h, higher = more signal;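 further: serum-stimulated A549 lung adenocarcinoma cells; signal is phosphorylated S6 detected by cytoblot immunostaining with HRP secondary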
# [8] = target: NADPH oxidase 2 (Homo sapiens) (UniProt P04839); experiment: compounds shifting NOX2 Amplex Red fluorescence – cell-based, HEK293-NOX2, PMA-stimulated, NOX inhibitor project, primary screen (AID 1159); conditions: 45 min, higher = more signal, called active from +8 up or from −8 down; further: test concentration not given here
# Chain of NADPH oxidase 2 (Homo sapiens) (P04839 whole entry, looked up): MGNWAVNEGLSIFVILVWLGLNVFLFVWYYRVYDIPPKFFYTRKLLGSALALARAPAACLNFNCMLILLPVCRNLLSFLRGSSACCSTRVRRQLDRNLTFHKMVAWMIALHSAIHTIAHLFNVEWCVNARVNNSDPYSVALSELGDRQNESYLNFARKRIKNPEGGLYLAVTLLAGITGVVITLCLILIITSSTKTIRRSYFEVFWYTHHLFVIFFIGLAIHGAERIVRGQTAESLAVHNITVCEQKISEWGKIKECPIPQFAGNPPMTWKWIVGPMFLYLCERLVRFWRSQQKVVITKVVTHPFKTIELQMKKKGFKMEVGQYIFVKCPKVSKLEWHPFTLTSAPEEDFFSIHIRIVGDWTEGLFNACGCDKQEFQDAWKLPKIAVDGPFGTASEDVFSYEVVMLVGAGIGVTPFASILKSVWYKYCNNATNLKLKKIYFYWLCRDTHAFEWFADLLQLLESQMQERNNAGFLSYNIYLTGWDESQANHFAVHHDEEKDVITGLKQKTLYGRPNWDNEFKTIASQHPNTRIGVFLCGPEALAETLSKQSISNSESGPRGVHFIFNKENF
# [9] = target: NADPH oxidase 4 (Homo sapiens) (UniProt Q9NPH5); experiment: compounds shifting NOX4 Amplex Red fluorescence – cell-based, HEK293-NOX4, tetracycline-induced, NOX inhibitor project, primary screen (AID 1160); conditions: HEK293-NOX4, Amplex Red H2O2 fluorescence, 45 min; higher = more signal, called active from +8 up or from −8 down
# Chain of NADPH oxidase 4 (Homo sapiens) (Q9NPH5 whole entry, looked up): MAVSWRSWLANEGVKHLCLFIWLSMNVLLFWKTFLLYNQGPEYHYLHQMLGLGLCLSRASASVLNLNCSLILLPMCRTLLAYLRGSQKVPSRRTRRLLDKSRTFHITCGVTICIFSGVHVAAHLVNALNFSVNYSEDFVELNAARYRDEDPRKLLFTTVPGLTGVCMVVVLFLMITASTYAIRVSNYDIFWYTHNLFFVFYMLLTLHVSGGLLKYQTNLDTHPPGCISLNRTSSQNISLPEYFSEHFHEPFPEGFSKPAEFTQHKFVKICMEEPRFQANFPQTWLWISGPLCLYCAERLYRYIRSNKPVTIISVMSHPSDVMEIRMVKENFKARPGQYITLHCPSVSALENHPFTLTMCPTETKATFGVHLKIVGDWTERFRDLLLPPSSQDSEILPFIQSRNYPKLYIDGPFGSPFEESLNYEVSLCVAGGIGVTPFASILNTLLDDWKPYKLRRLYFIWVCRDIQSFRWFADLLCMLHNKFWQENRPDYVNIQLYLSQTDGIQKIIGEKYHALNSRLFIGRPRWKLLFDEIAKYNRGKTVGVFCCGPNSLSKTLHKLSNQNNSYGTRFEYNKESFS
# [10] = target: NADPH oxidase 5 (Homo sapiens) (UniProt Q96PH1); experiment: compounds shifting NOX5 Amplex Red fluorescence – cell-based, HEK293-NOX5, NOX inhibitor project, primary screen (AID 1161); conditions: HEK293-NOX5, ionomycin, 45 min, higher = more signal
# Chain of NADPH oxidase 5 (Homo sapiens) (Q96PH1 whole entry, looked up): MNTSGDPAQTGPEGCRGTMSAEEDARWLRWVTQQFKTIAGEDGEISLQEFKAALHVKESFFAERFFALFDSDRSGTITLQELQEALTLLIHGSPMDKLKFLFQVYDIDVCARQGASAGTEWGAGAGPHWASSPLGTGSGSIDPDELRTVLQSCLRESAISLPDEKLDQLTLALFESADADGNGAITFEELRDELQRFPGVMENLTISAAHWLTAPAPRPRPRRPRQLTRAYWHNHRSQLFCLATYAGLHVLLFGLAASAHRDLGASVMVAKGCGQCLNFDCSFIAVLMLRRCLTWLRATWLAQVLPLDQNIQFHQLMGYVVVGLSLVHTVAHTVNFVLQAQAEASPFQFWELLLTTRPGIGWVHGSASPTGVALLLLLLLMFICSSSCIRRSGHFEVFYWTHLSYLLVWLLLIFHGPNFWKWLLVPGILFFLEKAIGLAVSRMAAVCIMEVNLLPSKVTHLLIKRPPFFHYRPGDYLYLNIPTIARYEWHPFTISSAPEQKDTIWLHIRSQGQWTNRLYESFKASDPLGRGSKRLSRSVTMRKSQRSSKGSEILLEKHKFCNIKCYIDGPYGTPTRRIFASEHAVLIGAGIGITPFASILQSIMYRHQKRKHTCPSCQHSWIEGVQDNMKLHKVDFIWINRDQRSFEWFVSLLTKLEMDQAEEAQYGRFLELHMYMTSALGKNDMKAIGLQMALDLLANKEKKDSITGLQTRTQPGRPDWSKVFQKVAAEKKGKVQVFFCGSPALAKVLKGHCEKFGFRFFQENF
# [11] = compound effects on lung adenocarcinoma cell viability – A549, calcein-AM fluorescence, 48 h, basal, profiling panel (AID 1162); conditions: higher = more signal; further: test concentration not given here
# [12] = compound effects on differentiated 3T3-L1 adipocyte viability – cell-based, 3T3-L1 adipocytes, calcein-AM fluorescence, 48 h, basal, profiling panel (AID 1163); conditions: 3T3-L1 adipocytes viability, higher = more signal; further: test concentration not given here
# [13] = compound effects on hepatocellular carcinoma cell viability – HepG2, calcein-AM fluorescence, 48 h, basal, profiling panel (AID 1164); conditions: higher = more signal; further: test concentration not given here
# [14] = compound effects on multiple myeloma cell viability – MM1S, calcein-AM fluorescence, 48 h, basal, profiling panel (AID 1165); conditions: higher = more signal; further: test concentration not given here
# [15] = calcein-AM signal in unstimulated myeloma cells – cell-based, calcein-AM fluorescence, 48 h, PK04 Diversity Set, profiling panel (AID 1166); conditions: RPMI8226 myeloma viability, higher = more signal;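 further: cells grown under basal conditions without added stimulus; test concentration not given here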
# [16] = JC-1 mitochondrial signal, unstimulated HepG2 cells – cell-based, JC-1 fluorescence, 24 h, 100 nL compound, profiling panel (AID 1167); conditions: HepG2 mitochondrial potential, higher = more signal; further: test concentration not given here
# [17] = JC-1 mitochondrial signal, unstimulated adipocytes – cell-based, JC-1 fluorescence, 3T3-L1 adipocytes, 24 h, 100 nL compound, profiling panel (AID 1168); conditions: JC-1 mitochondrial fluorescence, higher = more signal, called active from +8 up or from −8 down; further: test concentration not given here
# [18] = JC-1 mitochondrial signal, unstimulated myeloma cells – cell-based, JC-1 fluorescence, RPMI8226, 24 h, 100 nL compound, profiling panel (AID 1169); conditions: JC-1 mitochondrial potential fluorescence, higher = more signal; further: test concentration not given here
# [19] = JC-1 mitochondrial signal, unstimulated MM1S myeloma – cell-based, JC-1 fluorescence, 24 h, 100 nL compound, profiling panel (AID 1170); conditions: MM1S mitochondrial potential, higher = more signal; further: test concentration not given here
# [20] = resazurin metabolic signal in A549 cells – cell-based, resazurin fluorescence, 24 h, PK04 Diversity Set, profiling panel (AID 1171); conditions: A549 viability, higher = more signal, called active from +8 up or from −8 down; further: test concentration not given here
SMILES,z-score [1],composite z-score [2],z-score [3],z-score [4],z-score [5],z-score [6],z-score [7],z-score [8],z-score [9],z-score [10],z-score [11],z-score [12],z-score [13],z-score [14],z-score [15],z-score [16],z-score [17],z-score [18],z-score [19],z-score [20]
COCCOC(=O)N1C(=O)[C@@]2(c3cc(C#CC4(O)CCCCCC4)ccc31)[C@H](c1ccccc1OCCO)N1[C@H](c3ccccc3)[C@H](c3ccccc3)OC(=O)[C@H]1[C@@H]2C(=O)N1CCc2cc(OC)c(OC)cc2C1,0.109 (inactive),0.379,2.53 (inactive),0.888 (inactive),0.467 (inactive),0.773 (inactive),0.495,1.25 (inactive),0.534 (inactive),1.82,-0.329,0.346,-0.011,-0.889,-1.76,-0.0229,0.0348 (inactive),-0.686,-1.14,0.512 (inactive)
CO[C@H]1O[C@H](CO)[C@@H](OC(=O)Nc2ccc(Oc3ccccc3)cc2)[C@H](OC(=O)Nc2ccc3c(c2)OCO3)[C@@H]1OC(=O)Nc1ccc2c(c1)OCO2,0.599 (inactive),0.0751,12.3 (active),2.93 (inactive),0.403 (inactive),1.7 (inactive),0.377,1.24 (inactive),-0.397 (inactive),-0.967,-0.882,-0.132,-0.845,-2.21,-1.74,-0.594,1.02 (inactive),-0.48,-0.751,-1.29 (inactive)
COc1ccc([Si](C)(C)[C@@H]2[C@@H](CC(=O)N3Cc4ccccc4C[C@H]3CO)O[C@]3(C(=O)N(Cc4cccc(N5CCC5=O)c4)c4ccccc43)[C@H]2C)cc1,-0.879 (inactive),0.199,2.84 (inactive),1.09 (inactive),-0.2 (inactive),0.917 (inactive),0.275,-0.355 (inactive),0.912 (inactive),2.11,-0.598,0.832,-0.16,-2.1,-2.55,-0.372,1.33 (inactive),-0.755,-1.16,-1.38 (inactive)
Cc1ccc(S(=O)(=O)N2C[C@@H](C(=O)O)[C@H](Sc3ccccc3)C[C@H]2c2ccccc2)cc1,-1.37 (inactive),0.409,1.7 (inactive),0.932 (inactive),0.369 (inactive),0.806 (inactive),-0.33,1.63 (inactive),0.111 (inactive),1.73,-1.21,-0.27,-0.721,-0.279,-0.45,-0.654,-0.883 (inactive),0.588,0.319,0.111 (inactive)
COc1ccc(NC(=O)O[C@H]2[C@H](OC(=O)c3cc4ccccc4[nH]3)[C@@H](OC(=O)c3cc4ccccc4[nH]3)[C@@H](OC)O[C@@H]2CO)cc1,0.799 (inactive),-0.0529,2.35 (inactive),-0.529 (inactive),0.52 (inactive),-0.955 (inactive),1.22,-3.65 (inactive),-1.18 (inactive),-4.46,0.349,0.203,0.825,-0.699,0.422,0.923,1.93 (inactive),0.168,-0.117,-1.92 (inactive)
CO[C@H]1O[C@H](CO)[C@@H](OC(=O)Nc2ccccc2)[C@@H]2OC(=O)[C@@H](Cc3ccc4ccccc4c3)C/C=C/C[C@H](Cc3ccc4ccccc4c3)C(=O)O[C@@H]12,2.85 (inactive),0.0167,2.71 (inactive),-0.0552 (inactive),-1.94 (inactive),-1.83 (inactive),0.77,0.829 (inactive),0.884 (inactive),-0.542,0.72,0.397,0.705,-0.268,0.575,-1,0.688 (inactive),-0.381,-0.135,-2.52 (inactive)
C=CC[C@]1(C(N)=O)COC(c2ccc(OCCCO)cc2)=N1,1.3 (inactive),0.269,3.06 (inactive),0.167 (inactive),0.111 (inactive),0.322 (inactive),0.537,-2.3 (inactive),0.13 (inactive),-0.131,0.669,-0.793,0.0717,0.327,1.3,0.16,0.654 (inactive),0.702,-0.753,0.381 (inactive)
COC(=O)C[C@H]1O[C@@H](CCc2ccccc2)[C@@H](C)[C@@H]1[Si](C)(C)c1ccc(OC)cc1,-0.95 (inactive),-0.188,2.54 (inactive),0.719 (inactive),-0.0062 (inactive),-0.0887 (inactive),0.0216,1.34 (inactive),-0.0337 (inactive),-2.06,1.47,1.27,-0.755,-0.843,-3.97,0.453,-0.0941 (inactive),-1.12,-0.0681,0.989 (inactive)
COc1ccc([Si](C)(C)[C@H]2[C@H](CCO)O[C@@]3(C(=O)N(Cc4ccccc4)c4ccc(N5CCCCC5=O)cc43)[C@@H]2C)cc1,0.663 (inactive),0.0844,6.61 (inactive),2.24 (inactive),1.45 (inactive),1.72 (inactive),0.204,-1.16 (inactive),0.636 (inactive),1.81,-0.0531,-0.627,-3.62,-2.03,-4.53,2,0.355 (inactive),-0.781,0.363,-2.68 (inactive)
